Screens (PubChem)
KB-V1 cytotox = kills drug-selected multidrug resistant KB-V1 cells. KB-V1 MDR cells viability, CellTiter-Glo, 72 h. Potency, µM (series often up to 46.1 µM), hits mostly cytotoxic. 400,000 tested, 3.4% active. AID 1347076; further: nearly all actives have a fitted effect of over 60% in size
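KB-V1 MDR subline cells in DMEM (phenol-red free, 10% FBS) exposed to compounds in qHTS concentration series for 72 h at 37 degrees C. Viability read by CellTiter-Glo luminescence; concentration-effect curves fitted after normalization and correction.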
ELG1 DNA repair = ELG1-dependent DNA repair inhibition | Potency, µM (top dose mostly 46.1 µM), usual class: inhibitors | HEK293T ELG1-luciferase reporter, luminescence, 16 h; DNA damage induced by 5-fluorouridine | 330,000 tested, 2.3% active; further: nearly all actives have a fitted effect of over 55% in size
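Overnight (16 hr) co-exposure of 2,000 cells/well to 5-fluorouridine and compound at 37 °C preceded detection. Luciferase was quantified via ONE-Glo luminescence; loss of signal denotes inhibition.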
KB-3-1 cytotox = kills parental KB-3-1 adenocarcinoma cells | KB-3-1 viability, CellTiter-Glo ATP luminescence, 72 h | 400,000 tested, 1.4% active | AID 1347075 | Potency, µM (titrated, usually from 46.1 µM), hits mostly cytotoxic; further: nearly all actives have a fitted effect of over 60% in size
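Viability of parental KB-3-1 cells, measured by CellTiter-Glo luminescence, followed a 72 h incubation at 37 °C with pinned compounds in phenol-red-free DMEM containing 10% FBS.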
MCF10A rerep = inducers of DNA re-replication in MCF 10A breast cells; MCF 10A DNA re-replication, Hoechst nuclear intensity, 48 h; Potency, µM (doses to about 46.1 µM), most hits filed as activators; 350,000 tested, 2.9% active; AID 624296; further: nearly all actives have a fitted effect of over 50% in size
SW480 rereplic = induces DNA re-replication in SW480 colon adenocarcinoma cells; SW480 DNA re-replication, Hoechst DNA content imaging, 48 h; Potency, µM (titrated, usually from 46.1 µM), hits mostly activators; 340,000 tested, 1.8% active; AID 624297; further: nearly all actives have a fitted effect of over 55% in size
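Cells (250 per well) received 23 nL compound or DMSO by pin tool and were kept 48 hr at 37 C, 5% CO2. Nuclei were then stained with Hoechst for 40 min and scanned for DNA content.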
Each line names hits and unclear results; the compound was inactive in the other large screens. Hits are enriched below; roughly 8.2% of the tested compounds scored in any of these assays. The call rests on the fitted dose curve; in most records, active means well fitted curve in the direction sought with a large enough effect; inconclusive means small, poorly fitted or top-dose-only effect, or another doubt; inactive means no such curve, though single readings can be large; an effect the other way counts as inactive or inconclusive.

O=C(NCC1CCCN1S(=O)(=O)c1cccs1)c1cccc(Cl)c1 (centres undefined)	KB-V1 cytotox inconclusive, SW480 rereplic 2.9µM
O=C(Nc1nnc([C@H]2C[C@H](O)[C@@H](CO)O2)s1)Nc1cccc(Cl)c1Cl	none (no result: ELG1 DNA repair, MCF10A rerep, SW480 rereplic)
Cc1ccc(S(=O)(=O)NN=C2CC3CCC2(C)C3(C)C)cc1 (centres undefined)	none (no result: ELG1 DNA repair)
CSCCC(NS(=O)(=O)c1cccs1)C(=O)NCc1ccc(C)cc1 (centres undefined)	KB-V1 cytotox inconclusive, SW480 rereplic 0.164µM
Clc1ccc(COc2cccc(CNCc3ccncc3)c2)cc1	KB-V1 cytotox 6.5µM, KB-3-1 cytotox inconclusive
CC(=O)Nc1nnc(-c2c(-c3c(Cl)cccc3Cl)noc2C)o1	KB-V1 cytotox inconclusive
O=C1c2cccc3c([N+](=O)[O-])ccc(c23)C(=O)N1c1nccs1	KB-V1 cytotox inconclusive, ELG1 DNA repair inconclusive, KB-3-1 cytotox inconclusive, MCF10A rerep 7.3µM, SW480 rereplic 7.3µM
Cc1ccc(CN2C(=O)C3CCCN3c3ccc(S(=O)(=O)N4CCOCC4)cc32)cc1 (centres undefined)	none (no result: KB-V1 cytotox, KB-3-1 cytotox, MCF10A rerep, SW480 rereplic)
COc1ccccc1-c1cc(C(=O)NCc2ccc(F)cc2)no1	KB-V1 cytotox 16.4µM, MCF10A rerep inconclusive
CC(=O)Nc1ccc(S(=O)(=O)N2CCSC2c2ccccc2)cc1 (centres undefined)	none
CC(=O)Nc1ccc(NC(=O)CCn2c(=S)oc3ccccc32)cc1	KB-V1 cytotox inconclusive, ELG1 DNA repair inconclusive, KB-3-1 cytotox inconclusive
C1=Cc2ccccc2/C1=C/c1ccc(/C=C2\C=Cc3ccccc32)cc1	none (no result: ELG1 DNA repair, MCF10A rerep, SW480 rereplic)
CC(=O)Nc1ccc(NC(=O)c2ccc(C3SCC(=O)N3CCc3ccccc3)cc2)cc1 (centres undefined)	ELG1 DNA repair 23µM
COc1cccc(-c2oc3c(c2-c2ccc(OC)nc2)C(O)CCC3)c1 (centres undefined)	none (no result: ELG1 DNA repair, MCF10A rerep, SW480 rereplic)
Cc1cc(=O)[nH]c2c(C)c(N)ccc12	none
CN(c1ccccc1)S(=O)(=O)c1cccc(NC(=O)C2=NNC(=O)CC2)c1	ELG1 DNA repair 16µM
COc1ccccc1C1SCCN1S(=O)(=O)c1cccc(C(F)(F)F)c1 (centres undefined)	KB-V1 cytotox 16µM
OC(c1ccccc1)(c1nc(-c2cccc(F)c2)cs1)C(F)(F)F (centres undefined)	none (no result: ELG1 DNA repair, MCF10A rerep, SW480 rereplic)
COc1ccc2ccccc2c1/C=N/NC(=O)c1cccc(Br)c1	MCF10A rerep inconclusive
CCn1c(SCC(=O)Nc2ccc3c(c2)OCO3)nc2c(c1=O)SC(C)C2 (centres undefined)	KB-3-1 cytotox inconclusive
COc1ccc(N2C(=O)Cc3cc(OC)c(OC)cc3C2c2ccc(F)cc2)cc1 (centres undefined)	none (no result: ELG1 DNA repair, MCF10A rerep, SW480 rereplic)
CC(=O)c1c(C)[nH]c(C(=O)NNC(=O)COc2cc(C)ccc2C(C)C)c1C	SW480 rereplic inconclusive
COc1cc(C(=O)NCC(=O)N/N=C(\C)Cc2ccccc2)cc(OC)c1OC	ELG1 DNA repair inconclusive
CCCCC[C@@H](C)N1C[C@@H](COCc2ccccc2)Oc2cc(N3CC[C@@H](N(C)C)C3)ccc2S1(=O)=O	KB-V1 cytotox 21µM, KB-3-1 cytotox inconclusive (no result: ELG1 DNA repair, MCF10A rerep, SW480 rereplic)
O=C(CSc1nc2c([nH]c3ccccc32)c(=O)n1-c1ccc(F)cc1)NCC1CCCO1 (centres undefined)	none (no result: ELG1 DNA repair, MCF10A rerep, SW480 rereplic)
O=C(CN1C(=O)CC(c2ccco2)Sc2ccccc21)Nc1cccc(C(F)(F)F)c1 (centres undefined)	KB-V1 cytotox 21µM, KB-3-1 cytotox inconclusive (no result: ELG1 DNA repair, MCF10A rerep, SW480 rereplic)
O=C(CSc1nc(-c2ccco2)cc(C(F)(F)F)n1)Nc1ccc(C(=O)N2CCCCC2)cc1	ELG1 DNA repair 4.6µM
Cc1cc(=O)oc2c(C)c3occc3cc12	none
COc1cccc(-c2nnc3n2N=C(C(C)(C)C)CS3)c1	KB-V1 cytotox 20.6µM, ELG1 DNA repair inconclusive, KB-3-1 cytotox inconclusive, MCF10A rerep inconclusive, SW480 rereplic inconclusive
CN(C)CCNc1ncnc2c1ncn2[C@H]1CN(Cc2ccco2)C[C@@H](CO)O1	none (no result: ELG1 DNA repair, MCF10A rerep, SW480 rereplic)
CCCCNC(=O)N1CCN(c2ccnc3cc(Cl)ccc23)CC1	ELG1 DNA repair 20.6µM
COc1cccc(/C=N/Nc2cc(-n3nc(C)cc3-c3ccccc3)ncn2)c1O	KB-V1 cytotox inconclusive, ELG1 DNA repair 5.2µM, KB-3-1 cytotox inconclusive, MCF10A rerep 3.7µM, SW480 rereplic inconclusive
O=C(CN(Cc1ccccc1)C(=O)c1cc2c(s1)CCC2)NCc1cccs1	KB-V1 cytotox 2.9µM, ELG1 DNA repair inconclusive, KB-3-1 cytotox inconclusive
O=C(NCCCN1CCOCC1)c1ccc(Sc2cccc(Cl)c2)c([N+](=O)[O-])c1	KB-V1 cytotox 20.6µM, KB-3-1 cytotox inconclusive
